PubChem BioAssay
Where “and” joins values, the source holds several entries; their conditions need not be identical. Identical values can stand only once. Calls of active or inactive are those of the source. Unless noted, how the calls were made is not given here.

Experiments:
[1] = P. berghei load reduction in hepatocytes – cell-based, HepG2, luciferase luminescence, HepG2 viability, primary screen (AID 624349; in the data active means parasite load remaining mostly below about 12%, no sharp cut-off; inactive means mostly above about 10%;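 further: 100% = mean of DMSO negative control wells on the same plate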); details: P. berghei liver stage in HepG2, luciferase luminescence, concentration not given here; parasite load remaining: stronger effect = lower value; viability: measured here: HepG2 viability without parasites
[2] = liver-stage malaria parasite load reduction – cell-based, known kinase inhibitor set, luminescence, hepatoma host viability (AID 624392); details: Plasmodium liver stage in hepatoma cells, luciferase luminescence, concentration not given here; liver cell % of control: measured here: host liver cell viability; parasite % of control: stronger effect = lower value;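 further: infected cells incubated roughly two days before readout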

SMILES | parasite load remaining [1] | viability [1] | liver cell % of control [2] | parasite % of control [2]
O=C1NCCc2[nH]c(-c3ccnc(-c4cnc5ccccc5c4)c3)cc21 | 35.3% (inactive) | 77.1% |  | 
CCN1CCN(Cc2ccc(NC(=O)c3cc(NC(=O)c4ccno4)cc(OC)c3)cc2C(F)(F)F)CC1 |  |  | 99.7% | 75.7% (inactive)
CCOC(=O)c1c(C)[nH]c(/C=C2\C(=O)Nc3ccccc32)c1C | 39.2% (inactive) | 69.8% |  | 
O=C(Nc1ccc(-c2csc(Nc3ccccc3)n2)cc1)c1cc([N+](=O)[O-])cc(C(F)(F)F)c1 |  |  | 102% | 102% (inactive)
O=C(c1cc2cc(O)ccc2[nH]1)c1cc2cc(O)ccc2[nH]1 | 37.2% (inactive) | 97.4% |  | 
CCCCn1c2ccc(O)cc2c2c3c(c(-c4ccccc4Cl)cc21)C(=O)NC3=O | 56.2% (inactive) | 74.7% |  | 
CCCCc1c(-c2ccc(OC)cc2)[nH]c2nccnc12 | 34.8% (inactive) | 106% |  | 
c1ccc2c(-c3ccncc3)c[nH]c2c1 | 30.9% (inactive) | 66.5% |  | 
Nc1nc(O)c(C2=C3C(=Nc4ccccc43)C(=O)NCC2)[nH]1 | 45.8% (inactive) | 99.9% |  | 
CCc1[nH]c(-c2ccc(OC)cc2)nc1-c1ccncc1 | 30.1% (inactive) | 82.4% |  | 
CCOc1nc(NC(=O)Cc2cc(OC)ccc2OC)cc(N)c1C#N | 37.8% (inactive) | 72.7% |  | 
CC(C)CC(CO)Nc1nc(N(C)c2cccc(Cl)c2)c2ncn(C(C)C)c2n1 (centres undefined) |  |  | 102% | 114% (inactive)
COc1cc(NC(=O)c2cc(C)on2)cc(C(=O)Nc2cccc(C(F)(F)F)c2)c1 |  |  | 96.5% | 66.6% (inactive)
C=CC(=O)Nc1cccc(Oc2ccnc3[nH]ccc23)c1 |  |  | 102% | 56.9% (inactive)
O=C(Nc1cccc(Nc2nccc(Nc3cccc(C(F)(F)F)c3)n2)c1)C1CC1 | 36.9% (inactive) and 34.4% (inactive) | 99.7% and 89.6% |  | 
CC(C)n1cnc2c(Nc3ccc(C(=O)O)cc3)nc(Cl)nc21 |  |  | 88.9% | 123% (inactive)

SMILES | parasite load remaining [1] | viability [1] | liver cell % of control [2] | parasite % of control [2]
CC(C)C(CO)N(Cc1cccc(F)c1)c1nc(Nc2cccc(Cl)c2)c2ncn(C(C)C)c2n1 (centres undefined) |  |  | 91.9% | 62.1% (inactive)
O=c1[nH]c(O)c2c1c1c3ccccc3nc1n1cncc21 | 34.3% (inactive) | 93.6% |  | 
NC(=O)Nc1sc(-c2ccccc2)cc1C(N)=O | 55.2% (inactive) | 90.8% | 111% | 316% (inactive)
CS(=O)(=O)Nc1ccc(-c2ccc(C=C3SC(N)=NC3=O)o2)cc1 |  |  | 105% | 130% (inactive)
CCN1CCN(Cc2ccc(NC(=O)c3ccc(C)c(NC(=O)CC4NC(=O)C(Cc5ccccc5)NC4=O)c3)cc2C(F)(F)F)CC1 (centres undefined) |  |  | 105% | 114% (inactive)
O=C(Nc1ccc(-c2csc(Nc3cccc(C(F)(F)F)c3)n2)cc1)c1cc([N+](=O)[O-])cc(C(F)(F)F)c1 |  |  | 101% | 70% (inactive)
O=C(Nc1cccc(Nc2cc(Nc3cccc(C(F)(F)F)c3)ncn2)c1)C1CC1 | 48.9% (inactive) | 163% |  | 
Nc1ccccc1CNc1nc(NCCO)nc2c1ncn2CCN1CCOCC1 |  |  | 100% | 125% (inactive)
NS(=O)(=O)c1ccc(-c2ccc(C=C3C(=O)c4ccccc4C3=O)o2)cc1 |  |  | 102% | 96.4% (inactive)
CCN1CCN(Cc2ccc(NC(=O)c3cc(NC(=O)c4cnn(-c5ccccc5)c4N)cc(OC)c3)cc2C(F)(F)F)CC1 |  |  | 109% | 130% (inactive)
COc1cc(NC(=O)c2nccnc2N)cc(C(=O)Nc2cccc(C(F)(F)F)c2)c1 |  |  | 97.3% | 84.9% (inactive)
CC(C)C(CO)Nc1nc(Nc2cc(C(=O)O)cc(C(=O)O)c2)c2ncn(C(C)C)c2n1 (centres undefined) |  |  | 107% | 38% (inactive)
CN(C)CCCNc1ccc(-c2cc(Nc3cccc(Cl)c3)ncn2)cn1 |  |  | 94.9% | 108% (inactive)
COc1cc(NC(=O)c2ccnc(N)c2)cc(C(=O)Nc2cccc(C(F)(F)F)c2)c1 |  |  | 96.6% | 89.2% (inactive)
CC(C)n1cnc2c(NCc3ccc(S(N)(=O)=O)cc3)nc(NCc3ccc(S(N)(=O)=O)cc3)nc21 |  |  | 102% | 108% (inactive)
